Assay [1] deals with Zika virus NS2B-NS3 protease (linked construct). Kind of assay: Primary screen NINDS Rhodamine qHTS for Zika virus inhibitors (AID 1347160). Note: nearly all actives have a fitted effect of over 55% in size. The gist of the method: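 Kinetic fluorescence (Ex 480 nm, Em 540 nm) over 15 min with 1.5 microM Rhodamine110 peptide and 25 nM linked protease.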
For orientation: Quantitative high-throughput screening tests each substance at several concentrations.

Assay [2] deals with Calcium and integrin-binding protein 1 (Homo sapiens) (UniProt Q99828). In words: Primary qHTS for Identification of Calcium Integrin Binding Protein 1 (CIB1) Competitor (AID 1508620). Note: top concentration of the series differs between compounds; % is set by controls: 0 for no effect and ±100 for the full control effect. Put shortly: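 Fluorescence polarization competition: GST-tagged CIB1 (1 uM final) preincubated with compound 15 min at room temperature, then FITC-labelled alphaIIb peptide (100 nM final) added. After 15 min at room temperature, polarization read at Ex 480/Em 540.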
Sequence of Calcium and integrin-binding protein 1 (Homo sapiens) (Q99828 whole entry, looked up): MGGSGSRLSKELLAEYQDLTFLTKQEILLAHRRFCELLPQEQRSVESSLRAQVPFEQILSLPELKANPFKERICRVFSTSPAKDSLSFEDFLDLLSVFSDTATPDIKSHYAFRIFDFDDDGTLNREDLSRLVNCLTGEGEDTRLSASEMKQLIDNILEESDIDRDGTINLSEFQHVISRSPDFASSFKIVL

The target of assay [3] is Glutathione peroxidase 1 (Homo sapiens) (UniProt P07203). Kind of assay: Primary qHTS Assay for Inhibitors of Recombinant Selenoprotein Glutathione Peroxidase 1 (GPX1) (AID 1845191). Note: nearly all actives have a fitted effect of over 65% in size. The gist of the method: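 GR-coupled assay: compounds preincubated 30 min at room temperature with GPX1, then reaction started with CHP; final 10 nM GPX1, 1 mM GSH, 0.5 mM CHP, 0.5 mM NADPH, 100 nM GR, 0.01% BSA, pH 7.5 Tris buffer. NADPH fluorescence (340/450 nm) read at 0 and 15 min.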
Sequence of Glutathione peroxidase 1 (Homo sapiens) (P07203 whole entry, looked up): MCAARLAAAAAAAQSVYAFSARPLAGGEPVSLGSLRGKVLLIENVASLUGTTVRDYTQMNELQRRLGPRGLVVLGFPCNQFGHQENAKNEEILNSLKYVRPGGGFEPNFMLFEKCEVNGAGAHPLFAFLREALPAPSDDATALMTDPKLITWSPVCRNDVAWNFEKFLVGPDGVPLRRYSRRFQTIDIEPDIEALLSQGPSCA

In assay [4] the target is Luciferin 4-monooxygenase (Photinus pyralis) (UniProt P08659). Kind of assay: Primary firefly luciferase (FLuc) qHTS assay for identification of artifact compounds. (AID 1845220). Note: nearly all actives have a fitted effect of over 60% in size. Particulars: outcome: dose series up to 54.1 µM unless noted. Put shortly: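 Titrated compounds were incubated 15 min at RT, protected from light, with luciferin and ATP at 10 uM; reaction started with 10 nM FLuc, luminescence imaged at 5 min, and concentration-response fitted by Hill equation.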

The nature of assay [5]: Primary fluorescence-based thiol-reactive (MSTI) qHTS assay for identification of artifact compounds. (AID 1845221).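 Note: thiol-reactive compounds lower the probe fluorescence signal; nearly all actives have a fitted effect of over 65% in size.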 The gist of the method: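 Thiol-reactive compounds detected by quenching of 4 uM MSTI fluorescence (525/598 nm) after 1 h room-temperature dark incubation in PBS pH 7.4, 2% DMSO. qHTS titration; percent inhibition Hill-fitted against Acetyl-MSTI/MSTI controls.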

Assay [6] relates to Nanoluciferase (engineered Oplophorus gracilirostris luciferase). Kind of assay: Primary Nanoluciferase (NLuc) qHTS assay for identification of artifact compounds. (AID 1845222).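 Note: NLuc secreted into diluted conditioned medium of S16 cells; 0% = DMSO and -100% = no enzyme.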 The gist of the method: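 qHTS format, against NLuc in S16 cell-conditioned medium. Nano-Glo substrate 1:100 was added after 15 min at room temperature. Luminescence was taken after a further 5 min.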

Assay [7] is described as follows: Primary redox qHTS assay for identification of artifact compounds. (AID 1845223).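 Note: 0% = DMSO and 100% = reference compound.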 The gist of the method:
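Amplex Red (25 uM) and HRP (250 mU/mL) in HBSS, with compounds for 15 min, then 250 uM DTT for 30 min, room temperature, dark. Fluorescence 525/598 nm read; normalized to DMSO and 10 uM DA3003; Hill fit.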

Another assay concerns C33A. Kind of assay: Primary qHTS to identify gynecologic anti-cancer compounds using libraries of approved drugs and bioactive compounds (AID 1345084). For activity change, negative = cytotoxicity: % is set by controls: 0 for no effect and ±100 for the full control effect. Note: nearly all actives have a fitted effect of over 55% in size. Note: potency is the fitted concentration of half-maximal effect. Conditions: Gynecologic cancer cell panel viability, ATPlite luminescence, 48 h; series mostly up to 57.5 µM. Put shortly: (§1)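 Five-point cytotoxicity, 48 h drug exposure at 37 C, 5% CO2, on cells seeded 16 h beforehand. ATP content read by ATPlite luminescence.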

The subject of a further assay is CAOV3. The assay is described as above. Conditions: Gynecologic cancer cell panel viability, ATPlite luminescence, 48 h; series mostly up to 57.5 µM. Put shortly:
as §1
A general note: In ATP-based viability assays light output follows the ATP content of the culture.

For the next assay, the system named is Es-2. Described as above. Conditions: Gynecologic cancer cell panel viability, ATPlite luminescence, 48 h; series mostly up to 57.5 µM. Put shortly:
as §1

Another assay concerns JEG-3. The assay is described as above. Conditions: Gynecologic cancer cell panel viability, ATPlite luminescence, 48 h; series mostly up to 57.5 µM. The gist of the method:
as §1

For a further assay, the system named is OV90. The assay is described as above. Conditions: Gynecologic cancer cell panel viability, ATPlite luminescence, 48 h; series mostly up to 57.5 µM. The gist of the method:
as §1

In a further assay the test system is PA-1. The description is as above. Conditions: Gynecologic cancer cell panel viability, ATPlite luminescence, 48 h; series mostly up to 57.5 µM. Put shortly: as §1
Another assay concerns Tov-21-G. The description is as above. Conditions: Gynecologic cancer cell panel viability, ATPlite luminescence, 48 h; series mostly up to 57.5 µM. The gist of the method: as §1
The next assay has as its system HaCat. In words: Cytotoxic Profiling of Annotated Libraries Using Quantitative High-Throughput Screening (AID 1296008). For max response: % is set by controls: 0 for no effect and ±100 for the full control effect. Note: nearly all actives have a fitted effect of over 60% in size. Note: potency is the fitted concentration of half-maximal effect. Particulars: Five cell lines viability, CellTiter-Glo ATP luminescence, 48-72 h; max response: active compounds read low. Put shortly: (§2)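 Cells exposed to compounds for 48 or 72 hr at 37 degrees Celsius. Viability read as ATP-coupled luminescence with CellTiter-Glo after 10 min at room temperature.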

The next assay relates to NIH3T3. The assay is described as above. Particulars: Five cell lines viability, CellTiter-Glo ATP luminescence, 48-72 h; max response: active compounds read low. The gist of the method:
as §2

The test system of another assay is CASKI. In words: Primary qHTS to identify gynecologic anti-cancer compounds using libraries of approved drugs and bioactive compounds (AID 1345084). For activity change, negative = cytotoxicity: % is set by controls: 0 for no effect and ±100 for the full control effect. Note: nearly all actives have a fitted effect of over 55% in size. Note: potency is the fitted concentration of half-maximal effect. Particulars: Gynecologic cancer cell panel viability, ATPlite luminescence, 48 h; series mostly up to 57.5 µM. Put shortly:
as §1

Another assay deals with Hek293T. Described as above. Particulars: Gynecologic cancer cell panel viability, ATPlite luminescence, 48 h, control line for the selectivity index; series mostly up to 57.5 µM. Put shortly:
as §1

For another assay, the system named is Tov112D. The description is as above. Particulars: Gynecologic cancer cell panel viability, ATPlite luminescence, 48 h; series mostly up to 57.5 µM. The gist of the method: as §1
Assay [8] addresses Phospholipid hydroperoxide glutathione peroxidase GPX4 (Homo sapiens) (UniProt P36969). Kind of assay: Primary qHTS Assay for Inhibitors of Recombinant Selenoprotein Glutathione Peroxidase 4 (GPX4) (AID 1845192). Note: % is set by controls: 0 for no effect and ±100 for the full control effect; nearly all actives have a fitted effect of over 65% in size. The gist of the method: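 GR-coupled assay: recombinant GPX4 preincubated 30 min with compound at room temperature; final 200 nM GPX4, 1 mM GSH, 0.5 mM cumene hydroperoxide, 0.5 mM NADPH, 100 nM GR, 0.01% BSA, pH 7.5 Tris. NADPH fluorescence (340/450 nm) read at 0 and 15 min.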

Values without a mark were called inactive. Results filed as inconclusive are left out. Calls of active or inactive are those of the source. Calls come from the whole dose curve; as a rule, active = well fitted curve in the direction sought with a large enough effect; inconclusive = small, poorly fitted or top-dose-only effect, or another doubt; inactive = no such curve, though single readings can be large; an effect the other way counts as inactive or inconclusive. Where a SMILES comes first, the peptide text is derived from it. [ ]: non-standard residue; d: D form. The star is where a group is joined. Dolaproine = CO[C@@H]([C@@H]1CCCN1)[C@@H](C)C(=O)O; Dil = CC[C@H](C)[C@H](NC)[C@@H](CC(=O)O)OC; Doe = c1ccc(C[C@H](N*)c2nccs2)cc1; Aib = CC(C)(N)C(=O)O

Sequence of Phospholipid hydroperoxide glutathione peroxidase GPX4 (Homo sapiens) (P36969 whole entry, looked up): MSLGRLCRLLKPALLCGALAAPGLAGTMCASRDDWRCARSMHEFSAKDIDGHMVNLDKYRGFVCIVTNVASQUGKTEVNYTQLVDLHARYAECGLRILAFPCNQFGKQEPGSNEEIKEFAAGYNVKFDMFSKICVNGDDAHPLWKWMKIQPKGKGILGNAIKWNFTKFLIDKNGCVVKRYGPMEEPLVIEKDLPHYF

On to `C[C@@H](CN1CCC2(CC1)C(=O)NCN2c1cccc(F)c1)NC(=O)c1ccc(Br)cc1`, for which the Potency entry in assay [1], in assay [2], in assay [3], in [5], in assay [6] and in [7] was “inactive” each time. The Potency entry in the assay with C33A, in the assay with CAOV3, in the assay with Es-2, in the assay with JEG-3, in the assay on OV90 and in the assay with PA-1 was “inactive” in each case. The Potency entry in the assay with Tov-21-G is “inactive”. The result in [4] was inactive.
For `O=C1CN=C(c2ccccc2Cl)c2cc(Br)ccc2N1`, the Potency result in assay [1], in assay [2], in assay [3], in assay [5], in assay [6] and in assay [7] was “inactive” throughout. For the same compound, the Potency result with C33A, in the assay with CAOV3, with CASKI, in the assay with Es-2, with Hek293T and in the assay with JEG-3 was “inactive” each time. Further, the Potency entry with OV90, in the assay with PA-1, with Tov-21-G and in the assay with Tov112D was “inactive” each time. In addition, the compound was called inactive (in [4]; in the assay with NIH3T3). Moreover, the max response with HaCat was -40.1%.
With `CC[C@H](C)[C@@H]([C@@H](CC(=O)N1CCC[C@H]1[C@H](OC)[C@@H](C)C(=O)N[C@@H](Cc1ccccc1)c1nccs1)OC)N(C)C(=O)[C@@H](NC(=O)C(C)(C)N)C(C)C` (H-[Aib]V[Dil][Dolaproine]-Doe), the Potency entry (in assay [1]; in assay [2]; in [3]; in assay [5]; in assay [6]; in the assay with CAOV3) was “inactive” throughout. Moreover, the Potency entry in the assay on Hek293T is “inactive”. Further, the outcome (in [4]; in the assay on HaCat) was inactive. Also, the max response in the assay on NIH3T3 is -54.1%.
Regarding `O=C1Nc2ccc3ncsc3c2/C1=C/c1cnc[nH]1`, the Potency result in assay [1], in assay [3], in assay [8], in assay [5], in assay [6] and in assay [7] was “inactive” in each case. Further, in the assay on OV90, the Potency result was “inactive”. For the same compound, in assay [4], the call was inactive. Further, the values for the Potency in the assay with HaCat and in the assay on PA-1 were 4.11 µM (active) and 7.94 µM (active), respectively.
On to `CC[C@@H]1/C=C/C=C/C[C@H](C)C(O)[C@](C)(O)C(=O)[C@H](C)C(O)[C@H](C)C(=O)[C@H](C)[C@@H](O)[C@H](C)/C=C/C(=O)O[C@H]2[C@@H](C)[C@@H](CC1)O[C@]1(O[C@H](C[C@H](C)O)[C@H](C)CC1=O)[C@@H]2C` (some centres undefined), for which the Potency result in assay [1], in assay [2], in assay [3] and in assay [8] was “inactive” each time. Moreover, in assay [4], the outcome is “inactive [at 11.6 µM]”. Further, the activity change, negative = thiol reactive in assay [5] was -8.56% [at 11.5 µM]. Besides, the redox activity (% of DA3003) in assay [7] was 13.1% [at 11.5 µM]. For the same compound, the max response is -17.7% in the assay on HaCat and -27% in the assay with NIH3T3. Moreover, the activity change, negative = cytotoxicity in the assay with CAOV3 was -25.5% [at 11.6 µM]; with CASKI, -1.41% [at 11.6 µM]; with Es-2, -1.68% [at 11.6 µM]; in the assay on JEG-3 it was 22.8% [at 11.6 µM]; in the assay with Tov-21-G, 25.5% [at 11.6 µM]; in the assay on Tov112D, -13.7% [at 11.6 µM].
Regarding `CC[C@@H](C)[C@H]1C(=O)O[C@H](C(C)C)C(=O)N(C)[C@@H](C(C)C)C(=O)O[C@H](C(C)C)C(=O)N(C)[C@@H](C(C)C)C(=O)O[C@H](C(C)C)C(=O)N1C`, the Potency entry in assay [1], in [2], in [3], in assay [8], in assay [5] and in [7] was “inactive” throughout. Also, the Potency entry in the assay on CASKI and in the assay on JEG-3 was “inactive” in each case. In [4], the compound was classed as inactive.
Turning to `C[C@H](Nc1ncnc2nc[nH]c12)c1nc2ccc(F)cc2c(=O)n1-c1ccccc1`, the Potency entry in assay [1], in [3], in assay [8], in [5], in assay [6] and in [7] was “inactive” each time. In addition, the Potency entry in the assay with C33A, with CAOV3, in the assay on CASKI, in the assay on Es-2, in the assay with JEG-3 and with OV90 was “inactive” each time. Moreover, the Potency result with PA-1, with Tov-21-G and with Tov112D was “inactive” in each case. The outcome in [4] was inactive. Moreover, in the assay with NIH3T3, the Potency is 13 µM (active).

The values above are taken from PubChem BioAssay (NCATS).
